Bioassay records as filed in PubChem BioAssay.
HT1080NT lethal: kills 2HG-producing HT-1080-NT fibrosarcoma cells; AID 686970; Potency, µM (highest dose often 46.1 µM), without a hit: at the highest dose activity, negative = less viability, usual class: cytotoxic; actives 1.6% (n = 360,000); HT-1080-NT fibrosarcoma viability, CellTiter-Glo ATP luminescence, 48 h;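 also: NT is the 2HG producing partner of a matched IDH1 knockdown line; 0% = DMSO-treated cells and -100% = media-only wells without cells; nearly all actives have a fitted effect of over 55% in size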
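HT-1080-NT; 750 cells/well; 5% FBS RPMI; 48 h compound, 37 degrees C; CellTiter-Glo luminescence; curve fitting and curve-class assignment.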
KB-V1 MDR tox: kills drug-selected multidrug resistant KB-V1 cells. KB-V1 MDR cells viability, CellTiter-Glo, 72 h. Potency, µM (titrated, usually from 46.1 µM), hits mostly cytotoxic. actives 3.4% (n = 400,000). AID 1347076; also: % is scaled to controls: 0 for no effect and ±100 for the full control effect; nearly all actives have a fitted effect of over 60% in size
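Luminescent ATP read-out (CellTiter-Glo, 10 min) measures survival of drug-selected KB-V1 MDR cells after 72 h, 37 degrees C compound exposure. Medium: phenol-red-free DMEM, 10% FBS. Values from fitted concentration-response curves.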
ATXN viability: viability counter-screen for ATXN expression inhibitors | S2 cells (HEK-293 line with an ATXN2-luciferase reporter) viability, CellTiter-Fluor protease fluorescence, 24 h | Potency, µM (series often up to 56.7 µM), usual class: cytotoxic | actives 0.49% (n = 400,000); also: nearly all actives have a fitted effect of over 40% in size
ATXN2 expr inh: ATXN2 expression inhibition; HEK-293 ATXN2-luciferase reporter, luminescence, 24 h; Potency, µM (doses to about 57 µM), inactives show at the highest dose activity change, negative = inhibition, hits mostly inhibitors; actives 0.72% (n = 360,000); AID 1745845; also: % is scaled to controls: 0 for no effect and ±100 for the full control effect; nearly all actives have a fitted effect of over 55% in size
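ATXN2-luciferase reporter cells (luciferase flanked by upstream and downstream ATXN2 gene portions) were treated 24 h at 37 °C with compounds at up to 57 uM. SteadyGlo luminescence gave expression; GF-AFC fluorescence gave viability.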
HT1080 IDH1KD tx: toxicity to HT-1080 IDH1 knockdown cells (counter line) | Potency, µM (titrated, usually from 46.1 µM), inactives show top-dose activity, negative = toxicity, hits mostly cytotoxic | AID 686971 | actives 2% (n = 360,000) | HT-1080 IDH1 knockdown viability, ATP luminescence, 48 h;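 also: 0% = DMSO wells and -100% = cell-free medium wells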
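% activity derives from luminescence (CellTiter-Glo), normalised to DMSO and no-cell wells. HT-1080-IDH1KD cells, 750/well, had 48 h compound exposure at 37 °C.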
KB-3-1 cytotox: kills parental KB-3-1 adenocarcinoma cells | KB-3-1 viability, CellTiter-Glo ATP luminescence, 72 h | Potency, µM (series often up to 46.1 µM), most hits filed as cytotoxic | actives 1.4% (n = 400,000); also: % is scaled to controls: 0 for no effect and ±100 for the full control effect; nearly all actives have a fitted effect of over 60% in size
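72 h, 37 °C compound treatment of KB-3-1 parental cells; CellTiter-Glo added, 10 min, luminescence read. Data corrected against DMSO-only plates and normalized before curve fitting.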
An asterisk follows results filed as active; ! = a repeat was not active; [ ] = dose if it differs, or a comment. In the library only some 6.2% were active in any assay of this set; here they are far more common. Calls follow the shape of the dose curve; as a rule, active = well fitted curve in the direction sought with a large enough effect; inconclusive = small, poorly fitted or top-dose-only effect, or another doubt; inactive = no such curve, though single readings can be large; an effect the other way counts as inactive or inconclusive. Potency is read from the fitted curve at half-maximal effect.

CCCCCCSc1nnc(-c2cnn(-c3ccccc3)c2-n2cccc2)n1C was read as HT1080NT lethal 18.4µM*, KB-V1 MDR tox inactive, ATXN viability inactive, ATXN2 expr inh -22.8%, HT1080 IDH1KD tx inconclusive and KB-3-1 cytotox inactive.
Screening Cc1cccc(NC(=O)c2sc3nc(-c4ccccc4)cn3c2C)n1 returned HT1080NT lethal -5.3%, KB-V1 MDR tox 20.6µM*, ATXN viability inconclusive, ATXN2 expr inh inconclusive, HT1080 IDH1KD tx -17.5% and KB-3-1 cytotox inactive.
For Cc1ccc(-c2nc3c(c(SCc4ccc(Br)cc4)n2)Cc2c(CO)cnc(C)c2O3)cc1 the results were KB-V1 MDR tox inactive, ATXN viability inactive, ATXN2 expr inh 13.0% and KB-3-1 cytotox inactive.
c1ccc(Cn2c(NCc3ccncc3)nc3ccccc32)cc1 was read as HT1080NT lethal -2.1%, KB-V1 MDR tox inconclusive, ATXN viability inactive, HT1080 IDH1KD tx -4.1% and KB-3-1 cytotox inactive.
Screening Cc1ccc(C2=NN(C(=S)Nc3ccccc3)C(c3ccco3)C2)cc1 (stereo not drawn) returned HT1080NT lethal -3.8%, KB-V1 MDR tox inactive, ATXN viability inactive, ATXN2 expr inh 100.4%, HT1080 IDH1KD tx -22.6% and KB-3-1 cytotox inactive.
COc1ccc2nc(Nc3nc(CSc4nc5ccccc5[nH]4)cc(=O)[nH]3)nc(C)c2c1 was read as HT1080NT lethal inconclusive, KB-V1 MDR tox inconclusive, ATXN viability inactive, ATXN2 expr inh 0.2%, HT1080 IDH1KD tx inconclusive and KB-3-1 cytotox inconclusive.
Screening COc1ccc(C(=O)N2CCOc3ccc(CN4CCN(c5ccccn5)CC4)cc3C2)o1 returned ATXN viability inactive.
COc1cccc(C2=NOC(C(=O)NCc3ccc(F)cc3)C2)c1 (stereo not drawn) was read as HT1080NT lethal -23.9%, KB-V1 MDR tox inconclusive, ATXN viability inactive, ATXN2 expr inh -9.5%, HT1080 IDH1KD tx inconclusive and KB-3-1 cytotox inactive.
For COC(=O)c1ccc2c(c1)C(C)(C)C(/C=C/c1ccc(O)cc1)=[N+]2C the results were HT1080NT lethal 5.01µM*, KB-V1 MDR tox 6.31µM*, ATXN viability 7.94µM*, ATXN2 expr inh 3.16µM*, HT1080 IDH1KD tx 2.82µM* and KB-3-1 cytotox inconclusive.
For C/C(=N\NC(=O)c1cccc([N+](=O)[O-])c1)c1cccc(NC(=O)C2CC2)c1 the results were HT1080NT lethal inconclusive, KB-V1 MDR tox inactive, ATXN viability inactive, ATXN2 expr inh 4.4%[11.3 µM], HT1080 IDH1KD tx inconclusive and KB-3-1 cytotox inactive.
Screening COc1ccccc1NC(=O)COC(=O)c1ccccc1OCC(=O)Nc1ccc(SC(F)F)cc1 returned HT1080NT lethal 18.6%, KB-V1 MDR tox 13µM*, ATXN viability inconclusive, ATXN2 expr inh -6.0%, HT1080 IDH1KD tx inconclusive and KB-3-1 cytotox inactive.
COc1ccc(Cl)cc1Cn1c(C)c(C(=O)NCc2ccc(C#N)cc2)sc1=O was read as HT1080NT lethal -27.2%, KB-V1 MDR tox inconclusive, ATXN viability inactive, ATXN2 expr inh -20.5%, HT1080 IDH1KD tx -18.1% and KB-3-1 cytotox inactive.
`CC(C)c1ccc(C(=O)N2CCCC(c3cc(C(=O)Nc4ccccc4Cl)no3)C2)cc1` (stereo not drawn) gave HT1080NT lethal 21.7%, KB-V1 MDR tox inconclusive, ATXN viability inactive, ATXN2 expr inh -9.4%, HT1080 IDH1KD tx 1.2% and KB-3-1 cytotox 18.4µM*.
`COc1ccc(C2=NOC(C(=O)NCc3ccc(F)cc3)C2)cc1OC` (stereo not drawn) gave HT1080NT lethal 1.26µM*, KB-V1 MDR tox 0.517µM*, ATXN viability inconclusive, ATXN2 expr inh -12.6%, HT1080 IDH1KD tx 1.12µM* and KB-3-1 cytotox inactive.
Screening O=C(NCCN1C(=O)S/C(=C\c2ccc(OC(F)F)cc2)C1=O)c1cnccn1 returned HT1080NT lethal inconclusive, KB-V1 MDR tox 8.2µM*, ATXN viability inconclusive, ATXN2 expr inh -8.5%, HT1080 IDH1KD tx inconclusive and KB-3-1 cytotox 5.8µM*.
Screening Cn1nnnc1Sc1ncnc2scc(Br)c12 returned KB-V1 MDR tox inactive, ATXN viability inactive, ATXN2 expr inh 17.8µM* and KB-3-1 cytotox inactive.
Screening O=C(Nc1cccc(C(=O)N2CCN(c3ccccc3)CC2)c1)c1nsc2ccccc12 returned KB-V1 MDR tox inactive, ATXN viability inconclusive, ATXN2 expr inh 1.5% and KB-3-1 cytotox inactive.
Screening O=C(Nc1nc2ccccc2[nH]1)C1CC1 returned HT1080NT lethal inconclusive, KB-V1 MDR tox 10.3µM*, ATXN viability inconclusive, ATXN2 expr inh -1.9%, HT1080 IDH1KD tx inconclusive and KB-3-1 cytotox inconclusive.
`CCOc1ccccc1C(=O)N(CN1CCCC1=O)c1cccc(Cl)c1` gave HT1080NT lethal -1.0%, KB-V1 MDR tox 11.6µM*, ATXN viability inactive, ATXN2 expr inh -13.7%, HT1080 IDH1KD tx -0.5% and KB-3-1 cytotox inactive.
`COc1ccc(NC(=O)CSc2nc(C)cs2)c([N+](=O)[O-])c1` gave HT1080NT lethal -1.8%, KB-V1 MDR tox 23.1µM*, ATXN viability inconclusive, ATXN2 expr inh 20.5%, HT1080 IDH1KD tx 3.2% and KB-3-1 cytotox inactive.
For CCOC(=O)c1c(C)[nH]c(C(=O)OC(C)C(=O)NC2(C#N)CCCCC2)c1C (stereo not drawn) the results were HT1080NT lethal 1.9%, KB-V1 MDR tox inactive, ATXN viability inactive, HT1080 IDH1KD tx 1.4% and KB-3-1 cytotox inactive.
CC(C=CC1=C(C)CCCC1(C)C)=CC=CC(C)=CC(=O)O was read as ATXN2 expr inh -17.4%.
Screening CSC1=NSC2=NC(=O)/C(=C\c3cccs3)C(=N)N12 returned HT1080NT lethal -20.7%, KB-V1 MDR tox 4.61µM*, ATXN viability inactive, ATXN2 expr inh 30.9%, HT1080 IDH1KD tx -24.4% and KB-3-1 cytotox inconclusive.
`Cc1ccsc1C(=O)N(Cc1cc2ccc(F)cc2nc1N1CCC(O)CC1)CC1CCCO1` (stereo not drawn) gave ATXN viability inactive.
`CCCCCOc1ccc(/C=C/C(=O)Nc2sc3c(c2C(=O)OCC)CCC3)cc1OC` gave KB-V1 MDR tox inactive, ATXN viability inactive, ATXN2 expr inh -12.6% and KB-3-1 cytotox inactive.
Screening CC1(C)NC(=O)N(CCOCCOc2ccc3ccccc3c2Br)C1=O returned HT1080NT lethal -15.6%, KB-V1 MDR tox 20.6µM*, ATXN viability inconclusive, ATXN2 expr inh 56.4%, HT1080 IDH1KD tx inconclusive and KB-3-1 cytotox inactive.
Screening CCOc1ccc(NC(=O)CN2C(=O)CC(C)Sc3ccccc32)cc1 (stereo not drawn) returned KB-V1 MDR tox inactive, ATXN viability inconclusive, ATXN2 expr inh 11.7% and KB-3-1 cytotox inactive.
